Screens from PubChem BioAssay.
A1 inhib = inducers of caspase activity in MEF A1-2A-BIM cells, primary screen, A1 inhibitor project, cell-based, CaspaseGlo luminescence; 21,000 tested, 0.51% active; caspase-Glo luminescence, 3 h; percent of clofoctol signal, DMSO as zero; caspase activation, % (concentration not given with the values); AID 2241, 2010;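 active = most replicate scores above 10, or exactly half above 10 with mean activity above 10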;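 also: effector caspase 3 and 7 activity cleaving a DEVD luciferin substrate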
An asterisk follows results filed as active. Shown is part of a subset that was picked to be rich in hits.

`C[C@H]1CC[C@@H]2[C@@H](C)[C@H]3[C@H](C[C@H]4[C@@H]5CC=C6CC(O[C@@H]7O[C@H](CO)[C@@H](O)[C@H](O[C@@H]8O[C@H](CO)[C@@H](O)[C@H](O)[C@H]8O)[C@@H]7O[C@@H]7O[C@@H](C)[C@H](O)[C@@H](O)[C@H]7O)CC[C@]6(C)[C@H]5CC[C@]34C)N2C1` (stereo partly drawn) gave A1 inhib -2.
Cc1cc(OCc2c(F)cccc2Cl)c2c3c(c(=O)oc2c1)CCCC3 was read as A1 inhib 1.
`Fc1ccc(Sc2c(F)c(F)nc(N3CCNCC3)c2F)cc1` gave A1 inhib 2.
Screening CCOC(=S)SCc1nc2ccccc2c(=O)n1-c1ccccc1 returned A1 inhib 0.
Screening COc1cc2c(cc1O)CCNC2C (stereo not drawn) returned A1 inhib -1.
For COc1cc2c(cc1OC)C(C)NCC2 (stereo not drawn) the results were A1 inhib 0.
Screening C[C@@H]1CCC/C=C/[C@H]2C[C@@H](O)C[C@@H]2[C@@H](O)/C=C\C(=O)O1 returned A1 inhib 5.
`c1ccc2c(CNCCc3c[nH]c4ccccc34)cccc2c1` gave A1 inhib 0.
Screening COc1ccc2c(c1OC)CN1CCc3cc4c(cc3C1C2)OCO4 (stereo not drawn) returned A1 inhib -1.
`CN(C)C(=O)Oc1nnc(SCCS(=O)(=O)c2ccc(F)cc2)n1-c1ccccc1` gave A1 inhib 0.
Screening CC(=O)O[C@H]1CC[C@]2(C=O)[C@H]3CC[C@]4(C)[C@@H](C5=CC(=O)OC5)CC[C@]4(O)[C@@H]3CC[C@]2(O)C1 returned A1 inhib 0.
`COc1ccc2c(c[n+](C)c3c4cc5c(cc4ccc23)OCO5)c1OC` gave A1 inhib 161*.
CO/C1=C/C(C)=C/[C@@H](C)[C@@H](O)[C@@H](C)C/C(C)=C/C=C\[C@H](OC)[C@@H]([C@@H](C)[C@@H](O)[C@H](C)[C@@]2(O)C[C@@H](O)[C@H](C)[C@@H](C(C)C)O2)OC1=O was read as A1 inhib 0.
For CO[C@H]1[C@@H](O)[C@@H](C)O[C@@H](O[C@@H]2C=C3C(OC(C)=O)CC4(O)C(CC[C@]5(C)[C@@H](C6=CC(=O)OC6)CC[C@]45O)[C@@]3(C)CC2)[C@@H]1O (stereo partly drawn) the results were A1 inhib 1.
`O=C(c1noc2c1COc1ccccc1-2)N1CCC2(CC1)OCCO2` gave A1 inhib -6.
For COc1ccc2c(c1OC)C(=O)O[C@H]2[C@H]1c2cc3c(cc2CCN1C)OCO3 the results were A1 inhib 1.
`COC[C@H]1OC(=O)c2coc3c2[C@@]1(C)C1=C(C3=O)[C@@H]2CCC(=O)[C@@]2(C)C[C@H]1OC(C)=O` gave A1 inhib 62*.
CN(C)C(=O)Oc1cccc(N)c1 was read as A1 inhib 1.
`CC1C/C=C/C2C3OC3(C)C(C)C3C(Cc4ccccc4)NC(=O)C23OC(=O)O/C=C/C(C)(O)C1=O` (stereo not drawn) gave A1 inhib 16*.
`C[C@H]1O[C@@H](O[C@H]2C[C@@H](O)[C@]3(CO)C4C(CC[C@]3(O)C2)[C@@]2(O)CC[C@H](C3=CC(=O)OC3)[C@@]2(C)C[C@H]4O)[C@@H](O)[C@@H](O)[C@H]1O` (stereo partly drawn) gave A1 inhib -1.
`CCOC(=O)c1cc(C(C)(C)C)nc(OC(=O)N(C)C)c1C#N` gave A1 inhib 0.
For C/C=C(\C)C(=O)OC1C(C)=C2C(C1OC(=O)CCCCCCC)C(C)(OC(C)=O)CC(OC(=O)CCC)C1(O)C2OC(=O)C1(C)O (stereo not drawn) the results were A1 inhib 2.
`CC(C)n1[nH]c(=O)c2c1NC(=O)CSC2c1ccc(Br)cc1` (stereo not drawn) gave A1 inhib 1.
`CC(=O)NC1C(OC2OC(CC(O)C3OC(n4ccc(=O)[nH]c4=O)C(O)C3O)C(O)C(O)C2NC(=O)/C=C/CCCCCCCCCC(C)C)OC(CO)C(O)C1O` (stereo not drawn) gave A1 inhib 3.
CCC(C)[C@H]1C(=O)O[C@H](C(C)C)C(=O)N(C)[C@@H](C(C)CC)C(=O)O[C@H](C(C)C)C(=O)N(C)[C@@H](C(C)CC)C(=O)O[C@H](C(C)C)C(=O)N1C (stereo partly drawn) was read as A1 inhib 86*.
For CC(=O)OC1CCC2(C)C(CC[C@@H]3[C@@H]2CCC2(C)C(C4=CC(=O)OC4)CCC32O)C1 (stereo partly drawn) the results were A1 inhib 0.
CCN(CC)c1nc2ccccc2c(=O)n1-c1ccccc1 was read as A1 inhib 0.
CC(C)[C@]12O[C@H]1[C@@H]1O[C@]13[C@]1(O[C@H]1C[C@H]1C4=C(CC[C@@]13C)C(=O)OC4)[C@@H]2O was read as A1 inhib 16*.
C=CC/C=C\C/C=C\CCCCCCCc1cc(O)cc(O)c1 was read as A1 inhib 0.
For CC[C@H]1CN2CCc3cc(OC)c(OC)cc3[C@@H]2C[C@@H]1C[C@H]1NCCc2cc(O)c(OC)cc21 the results were A1 inhib 19*.
COC1CC(O[C@H]2CC[C@@]3(C)C(CCC4C3CC[C@]3(C)C(C5=CC(=O)OC5)CCC43O)C2)OC(C)C1OC1OC(COC2OC(CO)C(O)C(O)C2O)C(O)C(O)C1O (stereo partly drawn) was read as A1 inhib 0.
Screening Cc1cc(Br)c(NC(=O)C2C(C)(C)C2(C)C)c(Br)c1 returned A1 inhib 0.
C/C=C(/C)C(=O)O[C@H]1C(C)=C2[C@H]([C@@H]1OC(=O)CCCCCCC)[C@@](C)(OC(C)=O)C[C@H](OC(=O)CCC)[C@@]1(O)[C@H]2OC(=O)[C@@]1(C)O was read as A1 inhib 12*.
For C/C=C(\C)[C@H](O)[C@H](C)/C=C(C)/C=C/C/C(C)=C/Cc1[nH]c(OC)c(OC)c(=O)c1C the results were A1 inhib 0.
For CCNCC(O)c1cccc(OC(=O)c2ccccc2C)c1 (stereo not drawn) the results were A1 inhib 0.
